This is a sample that favours compounds with a hit; in the whole collection about 2.2% have one here.
TROY signal inh = blocks TROY-dependent signaling in reporter cells. 0.98% of 360,000 active. inhibition, % at 10 µM. Q293 LMP1-TROYcd NF-kB luciferase reporter, 4 h;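 active = compounds whose plate-normalised and pattern-corrected inhibition of the luciferase reporter signal at the single screening dose is 50% or more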
HSP90 refold inh = blocks HSP90-mediated luciferase refolding in reticulocyte lysate; inhibition, % at 5.6 µM; 0.91% of 290,000 active; AID 1789; Rabbit reticulocyte lysate, luciferase refolding luminescence, 3 h;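 active = inhibition above the screen-wide mean plus 3 SD, computed separately per campaign, cut at about 16% in these data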;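 note: inhibitors lower the luminescence because luciferase stays unfolded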
TWEAK-Fn14 inh = inhibitors of TWEAK-Fn14 interaction signaling. TWEAK-stimulated Fn14 reporter cells, luciferase luminescence, 8 h. inhibition, % at 10 µM. 2% of 360,000 active; in the data active = inhibition above about 50%
LGR2 inh = Drosophila LGR2 receptor signaling inhibition; HEK293 LGR2, CRE-luciferase, bursicon-stimulated, 4 h; inhibition, % at 9.99 µM; 0.35% of 380,000 active;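 active = drop in luminescence signal, shown as inhibition above about 50% in the replicate tests, limit read from the data, passing the limit was not always enough; inconclusive = probably only some replicates passing the limit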;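 note: agonist challenge used bursicon conditioned medium at about half maximal strength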
HSP90 inh confirm = confirmation of HSP90 inhibitors; shares compounds with HSP90 refold inh; 64% of 2,300 active; inhibition, % at 5.9 µM; AID 1846; rabbit reticulocyte lysate, luciferase refolding luminescence, 3 h; in the data active = inhibition above about 18%
luciferase ctr = firefly luciferase inhibition, HSP90 counter-screen. purified native firefly luciferase, luminescence. 48% of 2,300 active. shares compounds with HSP90 refold inh. inhibition, % at 5.9 µM. AID 1847;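 active = inhibition above the mean inhibition of all tested sample wells plus 3 SD, cut at about 10% in these data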
Target sequence (P08659 whole entry, looked up): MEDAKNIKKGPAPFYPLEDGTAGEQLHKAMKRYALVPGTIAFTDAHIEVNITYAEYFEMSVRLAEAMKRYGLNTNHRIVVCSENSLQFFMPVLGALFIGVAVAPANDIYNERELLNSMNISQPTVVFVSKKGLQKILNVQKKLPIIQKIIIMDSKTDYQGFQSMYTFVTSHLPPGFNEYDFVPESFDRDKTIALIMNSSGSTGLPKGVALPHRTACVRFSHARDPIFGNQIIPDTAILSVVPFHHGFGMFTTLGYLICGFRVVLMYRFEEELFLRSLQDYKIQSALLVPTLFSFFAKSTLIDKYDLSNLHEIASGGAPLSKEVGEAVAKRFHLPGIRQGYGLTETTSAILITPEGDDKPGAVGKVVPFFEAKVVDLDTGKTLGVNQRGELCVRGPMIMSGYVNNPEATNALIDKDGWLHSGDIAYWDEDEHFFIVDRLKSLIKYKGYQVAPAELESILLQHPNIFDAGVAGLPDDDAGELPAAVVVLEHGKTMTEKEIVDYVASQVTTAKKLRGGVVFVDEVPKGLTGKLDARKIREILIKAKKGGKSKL
Numbers stand for hits.

What do the screens show for `O=C1CC[C@H](OCc2ccccc2)CCN1[C@H](CSc1ccccc1)Cc1ccccc1`?
TROY signal inh: inactive; HSP90 refold inh: 27; TWEAK-Fn14 inh: inactive; LGR2 inh: inactive; HSP90 inh confirm: inactive; luciferase ctr: inactive

Results for C[C@H](CO)N1C[C@H](C)[C@@H](CN(C)C(=O)Cc2cccnc2)Oc2ncc(/C=C/c3ccccc3)cc2C1=O ?
LGR2 inh: inactive

Results for CCCN(C)C[C@H]1Oc2cc(C#Cc3cccc(OC)c3)ccc2S(=O)(=O)N([C@H](C)CO)C[C@H]1C ?
LGR2 inh: inactive

What do the screens show for `CCOC(=O)c1cn2nc(N3CCCC3)ccc2n1`?
TROY signal inh: inactive; HSP90 refold inh: 34.1; TWEAK-Fn14 inh: 78.9; LGR2 inh: 68.2; HSP90 inh confirm: 67.0; luciferase ctr: 42.9

Results for CCOC(=O)CNC(=O)CSc1ccc2nnc(-c3ccc(F)cc3)n2n1 ?
TROY signal inh: inactive; HSP90 refold inh: inactive; TWEAK-Fn14 inh: inactive; LGR2 inh: inactive

How did COc1ccc(CC(=O)Oc2cc(C)ccc2C)cc1 do in these assays?
TROY signal inh: inactive; HSP90 refold inh: 17.3; TWEAK-Fn14 inh: inactive; LGR2 inh: inactive; HSP90 inh confirm: inactive; luciferase ctr: inactive

What do the screens show for `CCn1c(=O)c2cc(C(=O)N(C)c3cc(C)ccc3OC)sc2c2ccccc21`?
TROY signal inh: inactive; HSP90 refold inh: inactive; TWEAK-Fn14 inh: inactive; LGR2 inh: inactive

How did COc1ccc(-c2csc(NC(=O)CSCc3c(C)noc3C)n2)cc1OC do in these assays?
TROY signal inh: inactive; HSP90 refold inh: inactive; TWEAK-Fn14 inh: inactive; LGR2 inh: inactive

Results for C[C@@H]1CN([C@@H](C)CO)C(=O)c2cc(NC(=O)CCCN(C)C)ccc2O[C@@H](C)CCCCO[C@@H]1CN(C)C(=O)Nc1ccc2c(c1)OCO2 ?
LGR2 inh: inactive

Results for CCOC(=O)Nc1ccc2c(c1)N(C(=O)CCN(CC)CC)c1ccccc1CC2 ?
TROY signal inh: inactive; HSP90 refold inh: 26.4; TWEAK-Fn14 inh: inactive; LGR2 inh: inactive; HSP90 inh confirm: inactive; luciferase ctr: inactive

How did CS(=O)(=O)N1CCCCN2[C@H](C1)[C@H](c1ccc(C#Cc3ccccn3)cc1)[C@@H]2CO do in these assays?
LGR2 inh: inactive

Results for Cc1cccc(-n2ncc3c(N4CCOCC4)ncnc32)c1 ?
TROY signal inh: 67.9; HSP90 refold inh: 53.9; TWEAK-Fn14 inh: 84.8; LGR2 inh: 90.5; HSP90 inh confirm: 76.8; luciferase ctr: 67.7

Results for C[C@H](CO)N1C[C@H](C)[C@@H](CN(C)Cc2ccc3c(c2)OCO3)OCCCC[C@H](C)Oc2ccc(NC(=O)CCCN(C)C)cc2C1=O ?
LGR2 inh: inactive

How did CCc1ccc(S(=O)(=O)/N=C2/C=C(Sc3ncn[nH]3)C(=O)c3ccccc32)cc1 do in these assays?
TROY signal inh: 60; HSP90 refold inh: 88; TWEAK-Fn14 inh: 96; HSP90 inh confirm: 33; luciferase ctr: 34

What do the screens show for `c1nc(NCC2CCCO2)c2[nH]cnc2n1` (stereo not given)?
TROY signal inh: inactive; HSP90 refold inh: inactive; TWEAK-Fn14 inh: inactive

How did Cc1ccc(C(=O)Nc2ccc3c(c2)OCCO3)c(Cl)c1 do in these assays?
TROY signal inh: inactive; HSP90 refold inh: 59; TWEAK-Fn14 inh: 90; LGR2 inh: 82; HSP90 inh confirm: 75; luciferase ctr: 68

How did Cc1nc(NC(=O)c2ccccc2)sc1-c1csc(Nc2cccc(Cl)c2)n1 do in these assays?
HSP90 refold inh: 41.8; HSP90 inh confirm: 26.6; luciferase ctr: inactive

Results for O=C(c1ccco1)N1CCN(c2ncnc3sc4c(c23)CCC4)CC1 ?
TROY signal inh: inactive; HSP90 refold inh: inactive; TWEAK-Fn14 inh: inactive

What do the screens show for `Cc1cc(C(=O)COC(=O)c2ccncc2)c(C)n1Cc1ccco1`?
TROY signal inh: inactive; HSP90 refold inh: 26.0; TWEAK-Fn14 inh: 59.5; LGR2 inh: inactive; HSP90 inh confirm: 40.7; luciferase ctr: 75.3

How did CN(C)C(=O)c1cccc(-c2ccc(C3[C@@H]4CN(S(=O)(=O)c5ccccc5F)C[C@H]3N4)cc2)c1 (stereo not given in full) do in these assays?
LGR2 inh: inactive

Results for O=[N+]([O-])c1cccc(-c2nc(-c3ccccn3)no2)c1 ?
TROY signal inh: inactive; HSP90 refold inh: inactive; TWEAK-Fn14 inh: inactive; LGR2 inh: inactive

What do the screens show for `CCN(C(=O)COC(=O)Cc1cccc2ccccc12)C1CCS(=O)(=O)C1` (stereo not given)?
TROY signal inh: inactive; TWEAK-Fn14 inh: inactive; LGR2 inh: inactive

What do the screens show for `c1ccc(-c2noc(-c3ccc4ccccc4c3)n2)nc1`?
TROY signal inh: 85.9; HSP90 refold inh: 78.3; TWEAK-Fn14 inh: 105.0; HSP90 inh confirm: 96.7; luciferase ctr: 91.5

Results for Cc1ccc(S(=O)(=O)Nc2ccc3c(c2)C(=O)N([C@H](C)CO)C[C@@H](C)[C@@H](CN(C)S(=O)(=O)c2cn(C)cn2)O3)cc1 ?
LGR2 inh: inactive

What do the screens show for `Cc1cc(O)c(S(=O)(=O)c2ccccc2)c(C)c1NS(=O)(=O)c1ccccc1`?
TROY signal inh: inactive; HSP90 refold inh: 18; TWEAK-Fn14 inh: inactive; LGR2 inh: inactive; HSP90 inh confirm: 21; luciferase ctr: inactive

How did CCN(Cc1nc(-c2cccc(C)c2)no1)C(=O)c1ccco1 do in these assays?
TROY signal inh: inactive; HSP90 refold inh: 21; TWEAK-Fn14 inh: inactive; LGR2 inh: inactive; HSP90 inh confirm: inactive; luciferase ctr: inactive

Results for CCN1CCN(CCNC(=O)c2ccc(/C=C3/Sc4ccccc4N(Cc4ccccc4C)C3=O)cc2)CC1 ?
TROY signal inh: inactive; HSP90 refold inh: inactive; TWEAK-Fn14 inh: inactive; LGR2 inh: inactive

Results for O=C(O)c1cccc(Nc2ccnc(Nc3cccc(C(=O)O)c3)n2)c1 ?
TROY signal inh: inactive; HSP90 refold inh: 37.4; TWEAK-Fn14 inh: inactive; LGR2 inh: 89.9; HSP90 inh confirm: 39.5; luciferase ctr: 58.0

Results for O=C(CSc1nnc(-c2ccccc2)o1)c1nnc(-c2ccccc2)o1 ?
TROY signal inh: inactive; HSP90 refold inh: inactive; TWEAK-Fn14 inh: inactive; LGR2 inh: inactive

What do the screens show for `COc1ccc(S(=O)(=O)N(C)C[C@@H]2Oc3ccc(NC(=O)C4CC4)cc3C(=O)N([C@H](C)CO)C[C@H]2C)cc1`?
LGR2 inh: inactive

How did CN1Cc2sc(NC(=S)NC(=O)c3ccccc3)c(C#N)c2CC1(C)C do in these assays?
HSP90 refold inh: 17.3; LGR2 inh: inactive; HSP90 inh confirm: 31.1; luciferase ctr: 15.3

How did CCCC(=O)OC/C(O)=C(\C#N)c1nc2ccccc2[nH]1 do in these assays?
TROY signal inh: inactive; HSP90 refold inh: inactive; TWEAK-Fn14 inh: inactive; LGR2 inh: inactive

How did N#Cc1cc2ccccc2nc1N do in these assays?
TROY signal inh: inactive; HSP90 refold inh: 20; TWEAK-Fn14 inh: inactive; LGR2 inh: inactive; HSP90 inh confirm: inactive; luciferase ctr: inactive

What do the screens show for `CS(=O)(=O)Nc1cccc(NC(=O)c2cccc3c(-c4cccc(C(N)=O)c4)coc23)c1`?
TROY signal inh: inactive; TWEAK-Fn14 inh: inactive; LGR2 inh: inactive

What do the screens show for `COCC(=O)Nc1ccc2c(c1)C(=O)N(C)[C@@H]1CC[C@@H](CC(=O)N3CCc4ccccc4C3)O[C@@H]1CO2`?
LGR2 inh: inactive

How did CCOc1ccc(C=NNc2ccc(S(=O)(=O)Nc3ccccc3C(=O)O)cc2[N+](=O)[O-])cc1 do in these assays?
TROY signal inh: inactive; TWEAK-Fn14 inh: inactive; LGR2 inh: inactive

Bioassay records: PubChem, several laboratories
